Assay results published in PubChem BioAssay (NCI).
Compounds without any hit were thinned out: in the full panel of roughly 83,000, 20% have a hit.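 Method: cells in 96-well plates; compound added at one concentration; 48 h incubation; percent growth measured; values under 10 scored active.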 Activity calls are given as the source filed them.

Tests used:
Assay in all cases: NCI-60 one-dose screen, 48 h (100 = growth as untreated, 0 = no growth, -100 = all killed)
Details in all cases: 10 µM unless noted
T-47D breast = system: T-47D breast
BT-549 breast = system: BT-549 breast
MDA-MB-435 melanoma = system: MDA-MB-435 melanoma
SW-620 colon = system: SW-620 colon
MCF7 breast = system: MCF7 breast
HCT-116 colon = system: HCT-116 colon
HCC-2998 colon = system: HCC-2998 colon
KM12 colon = system: KM12 colon

Measured: growth

COc1cccc(N2CCN(CC(=O)N3CCN(c4nnc(-c5ccc(Cl)cc5)c(-c5ccc(Cl)cc5)n4)CC3)CC2)c1
inactive: T-47D breast 27.2% | BT-549 breast 88.4% | MDA-MB-435 melanoma 70.9% | SW-620 colon 72.3% | MCF7 breast 41.2% | HCT-116 colon 40.1% | HCC-2998 colon 80.6% | KM12 colon 56.5%

CCCCCCCCCCNCCSS(=O)(=O)O
inactive: T-47D breast 88.7% | BT-549 breast 113% | MDA-MB-435 melanoma 62.4% | SW-620 colon 81.8% | MCF7 breast 19.2% | HCT-116 colon 52.9% | HCC-2998 colon 76.4%
active: KM12 colon 4.36%

C[C@H]1O[C@@H](O[C@H]2[C@@H](O)C[C@H](O[C@H]3[C@@H](O)C[C@H](O[C@H]4CC[C@]5(C)C6CC[C@]7(C)[C@@H](C8=CC(=O)OC8)CC[C@]7(O)C6CC[C@@H]5C4)O[C@@H]3C)O[C@@H]2C)C[C@H](O)[C@@H]1O (stereo partly drawn)
active: T-47D breast -44.5% | BT-549 breast -92.5% | MDA-MB-435 melanoma -100% | SW-620 colon -100% | MCF7 breast -41.2% | HCT-116 colon -96.7% | HCC-2998 colon -90.8% | KM12 colon -100%

Cc1onc(-c2ccccc2Cl)c1C(=O)N[C@@H]1C(=O)N2[C@@H]1SC(C)(C)[C@@H]2C(=O)O
inactive: T-47D breast 98.1% | BT-549 breast 100% | MDA-MB-435 melanoma 107% | SW-620 colon 110% | MCF7 breast 101% | HCT-116 colon 101% | HCC-2998 colon 99.6% | KM12 colon 108%

N#Cc1c(-c2ccccc2)cc(-c2ccccc2)n(CCC(=O)O)c1=O
active: MDA-MB-435 melanoma -9.89%
inactive: T-47D breast 44.1% | BT-549 breast 27.2% | SW-620 colon 37.3% | MCF7 breast 35% | HCT-116 colon 40% | HCC-2998 colon 74.3% | KM12 colon 34.5%

N#Cc1ccc(-c2csc(Nc3ccc4nc5n(c(=O)c4c3)CCC5)n2)cc1
inactive: T-47D breast 102% | BT-549 breast 98.4% | MDA-MB-435 melanoma 103% | SW-620 colon 103% | MCF7 breast 92% | HCT-116 colon 96.2% | HCC-2998 colon 116% | KM12 colon 103%

CCCCOP(=O)(OCCCC)C(C(=O)OCC)C(CC(=O)OCC)C(=O)OCC (stereo not drawn)
inactive: T-47D breast 114% | BT-549 breast 114% | MDA-MB-435 melanoma 104% | SW-620 colon 106% | MCF7 breast 93.1% | HCT-116 colon 112% | HCC-2998 colon 109% | KM12 colon 111%

NS(=O)(=O)c1cc(C2(O)NC(=O)c3ccccc32)ccc1Cl (stereo not drawn)
inactive: T-47D breast 109% | BT-549 breast 97.7% | MDA-MB-435 melanoma 101% | SW-620 colon 109% | MCF7 breast 102% | HCT-116 colon 98.9% | HCC-2998 colon 109% | KM12 colon 111%

COc1cc2c(cc1OC)C(CC1(O)CCCCC1)N(S(=O)(=O)c1ccc(C)cc1)CC2 (stereo not drawn)
inactive: T-47D breast 29.7% [100 µM] | SW-620 colon 15.6% [100 µM] | MCF7 breast 25.7% [100 µM] | HCC-2998 colon 39% [100 µM]
active: BT-549 breast -1.8% [100 µM] | MDA-MB-435 melanoma -23.1% [100 µM] | HCT-116 colon 9.09% [100 µM] | KM12 colon 4.08% [100 µM]

COc1ccc2c(c1)c(CC(=O)[Se]C)c(C)n2C(=O)c1ccc(Cl)cc1
inactive: T-47D breast 80.6% | SW-620 colon 29.9% | MCF7 breast 16% | HCC-2998 colon 68.8% | KM12 colon 61.6%
active: BT-549 breast -80.8% | MDA-MB-435 melanoma -20% | HCT-116 colon 0.342%

Oc1ccccc1/C=N/N1CCCCCC1
inactive: T-47D breast 102% | BT-549 breast 97.9% | MDA-MB-435 melanoma 99.9% | SW-620 colon 108% | MCF7 breast 83.8% | HCT-116 colon 102% | HCC-2998 colon 95.8% | KM12 colon 103%

CC(=O)N1N=C(c2ccc(C(F)(F)F)cc2)CC1c1ccc2c(c1)OCO2 (stereo not drawn)
inactive: T-47D breast 86.2% | BT-549 breast 93.7% | MDA-MB-435 melanoma 78.2% | SW-620 colon 88.4% | MCF7 breast 78.6% | HCT-116 colon 45.5% | HCC-2998 colon 94.3% | KM12 colon 89.2%

COC(=O)C1=CCC(n2cnc3c(N)ncnc32)O1 (stereo not drawn)
inactive: T-47D breast 102% | BT-549 breast 114% | MDA-MB-435 melanoma 102% | SW-620 colon 106% | MCF7 breast 120% | HCT-116 colon 98.6% | HCC-2998 colon 106% | KM12 colon 100%

COc1ccc(C2CC(c3ccc4c(c3)OCO4)=NN2C=O)cc1 (stereo not drawn)
inactive: T-47D breast 99.2% | BT-549 breast 89.1% | MDA-MB-435 melanoma 110% | SW-620 colon 104% | MCF7 breast 98.6% | HCT-116 colon 96.4% | HCC-2998 colon 102% | KM12 colon 105%

O=C(/C=C/c1c(-c2ccccc2)[nH]c2ccccc12)S(=O)(=O)c1ccccc1
inactive: T-47D breast 29.4% | BT-549 breast 87.9% | SW-620 colon 39.8% | MCF7 breast 43.3% | HCT-116 colon 46.1% | HCC-2998 colon 60.7% | KM12 colon 36.3%
active: MDA-MB-435 melanoma 9.36%

c1ccc(Nc2ccc(Nc3nc(-c4ccccc4)nc4ccccc34)cc2)cc1
inactive: T-47D breast 47.9% | BT-549 breast 93.8% | MDA-MB-435 melanoma 87.5% | SW-620 colon 75.7% | MCF7 breast 80.6% | HCT-116 colon 74.9% | HCC-2998 colon 89% | KM12 colon 36.4%

Nc1ccc2c(c1)C(=O)c1cc(Cl)c(Cl)cc1-2
inactive: T-47D breast 91% | BT-549 breast 85.2% | MDA-MB-435 melanoma 102% | SW-620 colon 101% | MCF7 breast 69.2% | HCT-116 colon 93.5% | HCC-2998 colon 98% | KM12 colon 92.8%

O=[N+]([O-])c1cc([N+](=O)[O-])c(N2CCCC2)cc1NN=C(c1ccc(O)cc1)c1ccc(O)cc1
active: T-47D breast -7.05% | MCF7 breast 9.54% | HCT-116 colon 8% | HCC-2998 colon 4.45%
inactive: BT-549 breast 86.6% | MDA-MB-435 melanoma 76.1% | SW-620 colon 107% | KM12 colon 85.7%

COc1cnc2c(c1)C(=O)c1c-2n(CCCN2CCOCC2)c(=O)c2cc(F)ccc12
active: T-47D breast -16% | MDA-MB-435 melanoma -14.2% | SW-620 colon 6.66% | MCF7 breast 1.93% | HCT-116 colon -77.1% | KM12 colon -14.4%
inactive: BT-549 breast 13.3% | HCC-2998 colon 13.2%

COc1cc(/C=C/C(=O)CC(=O)/C=C/c2ccc(OC(=O)C3C4CC5CC(C4)CC3C5)c(OC)c2)ccc1OC(=O)C1C2CC3CC(C2)CC1C3 (stereo not drawn)
inactive: T-47D breast 99.4% | BT-549 breast 108% | MDA-MB-435 melanoma 112% | SW-620 colon 113% | MCF7 breast 110% | HCT-116 colon 93% | HCC-2998 colon 98.8% | KM12 colon 107%

CC(=O)O[C@H]1CC[C@@]2(C)C(=CC[C@@H]3[C@@H]2CC[C@]2(C)C(c4cccnc4)=CC[C@@H]32)C1
inactive: T-47D breast 47.2% | BT-549 breast 63.4% | MDA-MB-435 melanoma 34.5% | SW-620 colon 76.4% | MCF7 breast 46% | HCT-116 colon 54.1% | HCC-2998 colon 65.1% | KM12 colon 53.7%

Clc1ccc2nc(CI)c(CI)nc2c1
inactive: T-47D breast 85.3% | BT-549 breast 73.1% | MDA-MB-435 melanoma 23.8% | SW-620 colon 25.1% | MCF7 breast 22.4% | HCT-116 colon 11% | HCC-2998 colon 100% | KM12 colon 101%

Nc1ncnc2c1CN(Cc1ccccc1)CC2
inactive: T-47D breast 105% | BT-549 breast 108% | MDA-MB-435 melanoma 107% | SW-620 colon 107% | MCF7 breast 93.6% | HCT-116 colon 102% | HCC-2998 colon 98.5% | KM12 colon 108%

Cn1c(N2N=C(c3ccc(Cl)cc3)CC2c2ccccc2)nc(-c2ccccc2)c(C#N)c1=O (stereo not drawn)
inactive: T-47D breast 64.4% | BT-549 breast 88.1% | MDA-MB-435 melanoma 83.6% | SW-620 colon 77.1% | MCF7 breast 62.1% | HCT-116 colon 51% | HCC-2998 colon 82.3% | KM12 colon 78.3%

CCOC(=O)CCC(=O)O[C@H]1[C@H](O[C@@H]2[C@@H](C)[C@H](O[C@H]3C[C@@](C)(OC)[C@@H](O)[C@H](C)O3)[C@@H](C)C(=O)O[C@H](CC)[C@@](C)(O)[C@H](O)[C@@H](C)C(=O)[C@H](C)C[C@@]2(C)O)O[C@H](C)C[C@@H]1N(C)C
inactive: T-47D breast 97.1% | BT-549 breast 97.3% | MDA-MB-435 melanoma 105% | SW-620 colon 107% | MCF7 breast 113% | HCT-116 colon 99.7% | HCC-2998 colon 105% | KM12 colon 111%

OCc1n(Cc2ccc3ccccc3c2)cc[n+]1Cc1ccc2ccccc2c1
inactive: T-47D breast 31.3% | BT-549 breast 31.2% | SW-620 colon 67.7% | MCF7 breast 61.8% | HCT-116 colon 35.6% | HCC-2998 colon 39.8% | KM12 colon 39.3%
active: MDA-MB-435 melanoma 5.53%

O=C(CNC(=O)c1cccc2ccccc12)Nc1ccccc1Oc1ccc(O)cc1
inactive: T-47D breast 36.5% [5 µM] | BT-549 breast 58.5% [5 µM] | SW-620 colon 28.9% [5 µM] | MCF7 breast 27.1% [5 µM] | HCT-116 colon 15.9% [5 µM] | HCC-2998 colon 55.6% [5 µM] | KM12 colon 30.1% [5 µM]
active: MDA-MB-435 melanoma -16.1% [5 µM]

CCCCCN1C(=O)CCC1=O
inactive: T-47D breast 95.5% | BT-549 breast 103% | MDA-MB-435 melanoma 102% | SW-620 colon 111% | MCF7 breast 98.4% | HCT-116 colon 105% | HCC-2998 colon 103% | KM12 colon 94.5%

Nc1ccccc1C#Cc1ccccc1C#Cc1ccc(OCCCCCCOc2ccc(C#Cc3ccccc3C#Cc3ccccc3N)cc2)cc1
inactive: T-47D breast 90.1% | BT-549 breast 104% | MDA-MB-435 melanoma 97.5% | SW-620 colon 98.9% | MCF7 breast 74.7% | HCT-116 colon 110% | HCC-2998 colon 95.5% | KM12 colon 113%

O=C(/C=C(\Nc1ccccc1)c1ccccc1)c1cn(-c2ccc([N+](=O)[O-])cc2)nn1
inactive: T-47D breast 96.4% | BT-549 breast 110% | MDA-MB-435 melanoma 102% | SW-620 colon 93.2% | MCF7 breast 103% | HCT-116 colon 92.1% | HCC-2998 colon 103% | KM12 colon 110%

COC(=O)[C@H]1[C@H]2C[C@@H]3c4[nH]c5cc(OC)ccc5c4CCN3C[C@H]2C[C@@H](OC(=O)/C=C/c2cc(OC)c(OC)c(OC)c2)[C@@H]1OC
active: MDA-MB-435 melanoma 7.45% | HCT-116 colon -28%
inactive: T-47D breast 45% | BT-549 breast 67.8% | SW-620 colon 61.3% | MCF7 breast 29.1% | HCC-2998 colon 105% | KM12 colon 40.5%
